About 7,900 targets were measured; listed, in parts, are those with a hit and a random draw of the rest. About 0.6% of all pairs of compound and target were hits.
What was measured:
Assay in all cases: log2 fold change, soluble protein after heating vs DMSO (PISA); higher = thermal stabilisation; K562 cells, 10 uM, 30 min; active = over 0.2 and 3.5 SD of the protein, either way, in both replicates (recomputed)
[1] = compound: CC[C@@H]1C(=O)N(C)c2cnc(Nc3ccc(C(=O)NC4CCN(C)CC4)cc3OC)nc2N1C1CCCC1
Method in brief: (§1)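 K562 cells at 2×10^6 cells/mL were exposed to 10 μM compound for 30 min, then aliquots were heated for 3 min across 48°C-58°C, pooled, and extracted in PBS containing 0.5% NP-40 at 4°C. The supernatant after 21,000xg for 90 min was taken as soluble protein and measured by TMTpro 16plex LC-MS/MS with channel sums equalised. Thermal stability is reported relative to control samples, with values from duplicates. Fold changes are given on a log2 scale.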

volasertib = compound: CC[C@@H]1C(=O)N(C)c2cnc(Nc3ccc(C(=O)N[C@H]4CC[C@H](N5CCN(CC6CC6)CC5)CC4)cc3OC)nc2N1C(C)C [volasertib]
Method in brief: as §1

[2] = compound: CC[C@H](C)N1C=C(C2=C(C=C(C=C21)C3=CN=C(C=C3)N4CCNCC4)C(=O)NCC5=C(C=C(NC5=O)C)C)C
Method in brief: as §1

epoxomicin = compound: CC[C@H](C)[C@@H](C(=O)N[C@@H]([C@@H](C)O)C(=O)N[C@@H](CC(C)C)C(=O)[C@]1(CO1)C)NC(=O)[C@H]([C@@H](C)CC)N(C)C(=O)C [epoxomicin]
Method in brief: as §1

[3] = compound: CCn1c(C(=O)N(C2CC2)C2CC2)cc2c3c(ncn3C)c(Nc3cc(C)n(C)n3)nc21
Method in brief: as §1

[4] = compound: CCn1cc(-c2ccnc3[nH]c(-c4cccc(CN(C)C)c4)cc23)c(-c2ccc(NC(=O)N(C)C)cc2)n1
Method in brief: as §1

[5] = compound: CN(C)CC(=O)Nc1ccc2[nH]c(=O)c3ccccc3c2c1
Method in brief: as §1

rosiglitazone = compound: CN(CCOC1=CC=C(C=C1)C[C@H]2C(=O)NC(=O)S2)C3=CC=CC=N3 (racemic) [rosiglitazone]
Method in brief: as §1

[6] = compound: CN1C2=C(C3=C1C(=O)N(N=C3)CC4=CC(=CC=C4)N)SC(=C2)S(=O)C
Method in brief: as §1

[7] = compound: CN1CCC(CNc2ccc3ncc(-c4cccc(OC(F)(F)F)c4)n3n2)CC1
Method in brief: as §1

Measured: log2 fold change

SLC25A38 (UniProt Q96DW6)
inactive: [1] 0.013 | volasertib 0.009 | [2] -0.002 | epoxomicin -0.025 | [3] 0.048 | [4] 0 | [5] -0.02 | rosiglitazone -0.028 | [6] -0.017 | [7] -0.048

TBC1D23 (UniProt Q9NUY8)
active: [7] -0.651
inactive: [1] -0.228 | volasertib -0.261 | [2] 0.008 | epoxomicin 0.049 | [3] -0.05 | [4] -0.069 | [5] 0.025 | rosiglitazone 0.042 | [6] 0.043

STK4 (UniProt Q13043)
UniProt Q13043, sequence (Q13043 whole entry, looked up): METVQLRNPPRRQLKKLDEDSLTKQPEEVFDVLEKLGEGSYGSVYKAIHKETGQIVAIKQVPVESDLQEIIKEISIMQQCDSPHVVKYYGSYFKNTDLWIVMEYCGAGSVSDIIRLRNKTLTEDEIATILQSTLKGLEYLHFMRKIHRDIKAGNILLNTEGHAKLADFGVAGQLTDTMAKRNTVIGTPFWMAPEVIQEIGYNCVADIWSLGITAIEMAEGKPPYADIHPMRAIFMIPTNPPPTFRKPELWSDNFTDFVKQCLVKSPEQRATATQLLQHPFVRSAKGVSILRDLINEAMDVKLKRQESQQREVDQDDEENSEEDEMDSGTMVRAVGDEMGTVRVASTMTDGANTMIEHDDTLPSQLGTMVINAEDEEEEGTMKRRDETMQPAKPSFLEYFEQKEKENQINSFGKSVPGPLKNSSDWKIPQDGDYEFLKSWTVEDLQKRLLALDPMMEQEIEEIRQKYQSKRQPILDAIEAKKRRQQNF
inactive: [1] 0.024 | volasertib 0.006 | [2] 0.014 | epoxomicin 0.033 | [3] -0.029 | [4] -0.041 | [5] 0.013 | rosiglitazone 0.03 | [6] 0.004 | [7] -0.061

SRC isoform 2 (UniProt P12931)
UniProt P12931, sequence (P12931 whole entry, looked up): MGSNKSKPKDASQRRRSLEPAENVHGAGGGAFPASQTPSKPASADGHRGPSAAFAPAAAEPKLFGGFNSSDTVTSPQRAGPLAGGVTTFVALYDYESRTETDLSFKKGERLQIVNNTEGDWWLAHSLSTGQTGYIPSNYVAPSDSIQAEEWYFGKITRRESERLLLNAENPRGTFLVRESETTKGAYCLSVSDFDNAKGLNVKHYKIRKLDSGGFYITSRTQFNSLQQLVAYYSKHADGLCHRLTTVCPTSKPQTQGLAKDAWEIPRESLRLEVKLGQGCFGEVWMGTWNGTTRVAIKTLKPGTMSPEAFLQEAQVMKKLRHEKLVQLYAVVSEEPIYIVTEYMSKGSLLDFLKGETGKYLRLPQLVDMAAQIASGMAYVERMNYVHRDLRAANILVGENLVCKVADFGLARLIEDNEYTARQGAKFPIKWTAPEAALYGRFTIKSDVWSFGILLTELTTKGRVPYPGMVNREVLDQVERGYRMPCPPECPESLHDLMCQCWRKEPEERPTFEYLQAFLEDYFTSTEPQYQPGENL
inactive: [1] 0.079 | volasertib -0.03 | [2] 0.108 | epoxomicin -0.16 | [3] -0.101 | [4] -0.066 | [5] -0.032 | rosiglitazone 0.029 | [6] -0.002 | [7] -0.149

STK25 (UniProt O00506)
UniProt O00506, sequence (O00506 whole entry, looked up): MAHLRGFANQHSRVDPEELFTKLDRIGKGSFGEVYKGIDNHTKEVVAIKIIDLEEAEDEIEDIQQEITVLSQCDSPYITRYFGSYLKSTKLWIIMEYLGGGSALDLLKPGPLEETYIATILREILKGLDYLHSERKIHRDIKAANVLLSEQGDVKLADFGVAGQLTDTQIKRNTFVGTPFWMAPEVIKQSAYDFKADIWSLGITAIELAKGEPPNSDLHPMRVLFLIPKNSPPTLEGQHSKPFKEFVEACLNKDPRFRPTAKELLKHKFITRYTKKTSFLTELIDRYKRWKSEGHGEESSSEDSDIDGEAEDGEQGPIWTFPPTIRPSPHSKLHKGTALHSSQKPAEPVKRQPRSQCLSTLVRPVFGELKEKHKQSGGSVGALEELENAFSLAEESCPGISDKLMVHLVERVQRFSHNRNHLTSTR
inactive: [1] -0.031 | volasertib -0.107 | [2] 0.024 | epoxomicin 0.033 | [3] -0.041 | [4] -0.008 | [5] -0.024 | rosiglitazone 0.077 | [6] 0.017 | [7] -0.216

SPG11 (UniProt Q96JI7)
UniProt Q96JI7, sequence (Q96JI7 whole entry, looked up): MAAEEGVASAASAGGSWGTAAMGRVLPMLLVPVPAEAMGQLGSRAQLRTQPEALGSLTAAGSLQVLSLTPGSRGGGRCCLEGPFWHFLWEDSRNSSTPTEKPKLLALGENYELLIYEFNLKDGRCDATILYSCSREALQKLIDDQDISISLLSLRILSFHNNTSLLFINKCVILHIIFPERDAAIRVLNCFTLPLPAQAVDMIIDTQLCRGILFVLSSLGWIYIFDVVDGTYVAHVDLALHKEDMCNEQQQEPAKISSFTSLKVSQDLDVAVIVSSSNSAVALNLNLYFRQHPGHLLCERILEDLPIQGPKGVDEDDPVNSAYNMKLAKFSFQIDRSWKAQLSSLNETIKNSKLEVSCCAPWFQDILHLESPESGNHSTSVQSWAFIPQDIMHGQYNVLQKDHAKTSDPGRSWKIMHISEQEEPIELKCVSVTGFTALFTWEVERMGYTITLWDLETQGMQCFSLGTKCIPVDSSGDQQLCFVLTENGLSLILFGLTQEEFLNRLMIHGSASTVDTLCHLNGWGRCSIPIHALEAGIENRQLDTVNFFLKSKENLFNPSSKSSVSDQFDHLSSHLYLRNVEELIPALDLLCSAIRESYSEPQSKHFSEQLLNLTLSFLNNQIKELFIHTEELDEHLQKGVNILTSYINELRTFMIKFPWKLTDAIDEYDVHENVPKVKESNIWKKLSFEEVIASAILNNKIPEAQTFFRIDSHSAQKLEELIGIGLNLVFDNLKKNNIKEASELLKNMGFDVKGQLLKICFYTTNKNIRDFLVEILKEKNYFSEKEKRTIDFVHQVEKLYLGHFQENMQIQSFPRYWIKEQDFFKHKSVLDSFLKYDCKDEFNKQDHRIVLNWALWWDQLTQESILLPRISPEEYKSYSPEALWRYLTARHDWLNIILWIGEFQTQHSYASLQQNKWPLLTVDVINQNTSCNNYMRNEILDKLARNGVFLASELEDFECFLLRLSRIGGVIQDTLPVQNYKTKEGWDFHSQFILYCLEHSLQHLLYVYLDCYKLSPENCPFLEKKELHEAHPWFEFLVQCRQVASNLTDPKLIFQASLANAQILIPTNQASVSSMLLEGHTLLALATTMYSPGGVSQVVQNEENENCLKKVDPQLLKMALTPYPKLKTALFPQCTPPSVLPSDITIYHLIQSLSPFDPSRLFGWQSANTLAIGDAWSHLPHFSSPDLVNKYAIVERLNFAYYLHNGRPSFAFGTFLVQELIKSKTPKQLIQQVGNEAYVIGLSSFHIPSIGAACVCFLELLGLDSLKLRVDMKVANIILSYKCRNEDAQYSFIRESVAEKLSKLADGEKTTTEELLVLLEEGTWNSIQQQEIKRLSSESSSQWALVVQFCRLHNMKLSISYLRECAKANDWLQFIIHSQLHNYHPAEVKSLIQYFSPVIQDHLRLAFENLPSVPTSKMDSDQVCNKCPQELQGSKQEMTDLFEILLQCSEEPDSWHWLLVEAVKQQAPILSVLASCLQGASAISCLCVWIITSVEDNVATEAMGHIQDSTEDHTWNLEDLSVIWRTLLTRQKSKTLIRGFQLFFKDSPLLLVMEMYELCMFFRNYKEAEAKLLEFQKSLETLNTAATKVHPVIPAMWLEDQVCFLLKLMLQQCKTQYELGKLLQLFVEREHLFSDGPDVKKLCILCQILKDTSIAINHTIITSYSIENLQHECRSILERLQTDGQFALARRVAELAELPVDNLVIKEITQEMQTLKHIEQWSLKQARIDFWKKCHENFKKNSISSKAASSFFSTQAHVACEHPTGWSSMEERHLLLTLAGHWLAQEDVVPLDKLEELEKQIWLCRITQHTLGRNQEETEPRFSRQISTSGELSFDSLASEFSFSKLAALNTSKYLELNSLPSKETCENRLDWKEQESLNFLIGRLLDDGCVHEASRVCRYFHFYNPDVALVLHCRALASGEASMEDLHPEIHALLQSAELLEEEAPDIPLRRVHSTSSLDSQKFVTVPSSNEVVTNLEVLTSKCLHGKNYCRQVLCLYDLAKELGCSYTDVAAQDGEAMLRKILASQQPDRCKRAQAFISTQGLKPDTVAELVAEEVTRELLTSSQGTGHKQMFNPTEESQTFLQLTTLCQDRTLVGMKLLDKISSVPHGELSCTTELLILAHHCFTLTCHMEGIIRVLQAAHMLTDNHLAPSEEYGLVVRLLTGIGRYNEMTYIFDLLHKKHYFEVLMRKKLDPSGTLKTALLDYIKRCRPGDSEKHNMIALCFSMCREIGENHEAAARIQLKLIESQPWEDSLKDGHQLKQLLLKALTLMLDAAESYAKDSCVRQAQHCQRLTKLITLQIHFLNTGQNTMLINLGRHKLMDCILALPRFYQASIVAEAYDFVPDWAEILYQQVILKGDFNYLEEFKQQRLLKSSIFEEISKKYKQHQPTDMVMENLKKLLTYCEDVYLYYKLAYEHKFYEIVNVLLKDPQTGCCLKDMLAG
inactive: [1] 0.155 | volasertib -0.294 | [2] 0.017 | epoxomicin -0.085 | [3] 0.019 | [4] 0.141 | [5] -0.216 | rosiglitazone -0.045 | [6] 0.367
active: [7] -1.24

TLK1 (UniProt Q9UKI8)
UniProt Q9UKI8, sequence (Q9UKI8 whole entry, looked up): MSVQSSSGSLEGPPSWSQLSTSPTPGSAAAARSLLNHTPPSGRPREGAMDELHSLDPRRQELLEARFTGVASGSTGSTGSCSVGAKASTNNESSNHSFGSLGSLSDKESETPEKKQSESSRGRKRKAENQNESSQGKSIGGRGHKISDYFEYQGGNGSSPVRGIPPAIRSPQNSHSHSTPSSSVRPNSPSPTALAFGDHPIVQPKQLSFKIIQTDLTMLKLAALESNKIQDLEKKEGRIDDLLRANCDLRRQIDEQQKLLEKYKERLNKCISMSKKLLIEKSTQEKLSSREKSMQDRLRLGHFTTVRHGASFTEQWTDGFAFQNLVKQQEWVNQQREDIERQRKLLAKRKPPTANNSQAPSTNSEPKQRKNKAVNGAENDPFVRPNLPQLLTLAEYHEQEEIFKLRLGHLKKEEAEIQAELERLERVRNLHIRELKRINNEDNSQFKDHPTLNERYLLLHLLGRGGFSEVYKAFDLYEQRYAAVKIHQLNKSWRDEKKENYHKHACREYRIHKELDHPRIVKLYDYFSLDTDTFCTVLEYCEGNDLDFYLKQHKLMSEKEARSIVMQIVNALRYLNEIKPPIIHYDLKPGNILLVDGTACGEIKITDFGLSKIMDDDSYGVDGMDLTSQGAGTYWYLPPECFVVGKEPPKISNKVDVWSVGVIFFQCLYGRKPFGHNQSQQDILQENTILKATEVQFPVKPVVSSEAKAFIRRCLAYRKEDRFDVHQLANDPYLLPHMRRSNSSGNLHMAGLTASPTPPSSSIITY
inactive: [1] 0.017 | volasertib -0.088 | [2] 0.02 | epoxomicin -0.018 | [3] 0.01 | [4] -0.054 | [5] 0.033 | rosiglitazone 0.026 | [6] -0.086 | [7] -0.037

STK11IP (UniProt Q8N1F8)
inactive: [1] -0.224 | [2] 0.103 | epoxomicin 0.069 | [3] -0.051 | [4] -0.006 | [5] 0.025 | rosiglitazone 0.011 | [6] 0.026 | [7] -0.233
active: volasertib -0.517

SRSF4 (UniProt Q08170)
inactive: [1] 0.091 | volasertib -0.001 | [2] 0.011 | epoxomicin -0.175 | [3] -0.068 | [4] 0.115 | [5] -0.09 | rosiglitazone -0.09 | [6] 0.205 | [7] 0.087

SUN2 (UniProt Q9UH99)
inactive: [1] 0.016 | volasertib -0.064 | [2] 0.01 | epoxomicin 0.045 | [3] 0.006 | [4] -0.032 | [5] -0.012 | rosiglitazone 0.033 | [6] 0.015 | [7] 0.057

TFR2 (UniProt Q9UP52)
active: [1] -0.483 | volasertib -0.382
inactive: [2] -0.045 | epoxomicin 0.01 | [3] 0.037 | [4] 0.038 | [5] -0.035 | rosiglitazone -0.007 | [6] -0.003 | [7] -0.22

SSR3 isoform 2 (UniProt Q9UNL2)
inactive: [1] 0.05 | volasertib 0.059 | [2] -0.075 | epoxomicin -0.054 | [3] 0.062 | [4] -0.069 | [5] 0.087 | rosiglitazone -0.002 | [6] 0.056 | [7] 0.195

SYMPK (UniProt Q92797)
inactive: [1] -0.341 | [2] -0.289 | epoxomicin 0.073 | [3] -0.036 | [4] -0.026 | [5] 0.123 | rosiglitazone 0.13 | [6] 0.076 | [7] -0.141
active: volasertib -0.5

SPTBN1 (UniProt Q01082)
inactive: [1] 0.009 | volasertib -0.163 | [2] 0.079 | epoxomicin -0.024 | [3] -0.048 | [4] 0.013 | [5] 0.018 | rosiglitazone 0.001 | [6] 0.081 | [7] 0.048

SLC7A6 (UniProt Q92536)
inactive: [1] 0.048 | volasertib 0.042 | [2] -0.099 | epoxomicin 0.211 | [3] 0.014 | [4] -0.018 | [5] 0.04 | rosiglitazone 0.023 | [6] -0.036 | [7] 0.122

TATDN2 (UniProt Q93075)
inactive: [1] 0.071 | volasertib -0.008 | [2] 0.104 | epoxomicin -0.096 | [3] 0.044 | [4] -0.071 | [5] -0.098 | rosiglitazone 0.082 | [6] 0.046 | [7] -0.076

TFAM (UniProt Q00059)
inactive: [1] 0.058 | volasertib 0.059 | [2] 0.007 | epoxomicin -0.053 | [3] 0.035 | [4] 0.062 | [5] -0.074 | rosiglitazone -0.017 | [6] 0.098 | [7] 0.049

SMG1 (UniProt Q96Q15)
active: volasertib -0.391
inactive: [1] -0.137 | [2] 0.158 | epoxomicin 0.024 | [3] 0.002 | [4] 0.05 | [5] 0.046 | rosiglitazone -0.003 | [6] 0.129 | [7] -0.02

TAX1BP1 (UniProt Q86VP1)
inactive: [1] -0.144 | [2] -0.081 | epoxomicin -0.027 | [3] 0.055 | [4] -0.067 | [5] 0 | rosiglitazone -0.011 | [6] -0.001 | [7] 0.003
active: volasertib -0.298

TFRC (UniProt P02786)
inactive: [2] -0.035 | epoxomicin -0.009 | [3] 0.051 | [4] -0.005 | [5] 0.004 | rosiglitazone -0.007 | [6] -0.033
active: [1] -0.589 | volasertib -0.417 | [7] -0.289

TCOF1 isoform 4 (UniProt Q13428)
inactive: [1] -0.018 | volasertib 0.034 | [2] -0.016 | epoxomicin -0.02 | [3] 0.013 | [4] 0.063 | [5] -0.052 | rosiglitazone -0.011 | [6] 0.019 | [7] -0.06

SPTBN4 (UniProt Q9H254)
inactive: [1] 0.051 | volasertib -0.293 | [2] -0.025 | epoxomicin -0.018 | [3] -0.065 | [4] -0.1 | [5] 0.171 | rosiglitazone 0.017 | [6] 0.011 | [7] 0.153

SPART (UniProt Q8N0X7)
inactive: [1] -0.031 | [2] -0.005 | epoxomicin -0.123 | [3] -0.015 | [4] 0.014 | [5] 0.069 | rosiglitazone 0.04 | [6] -0.035 | [7] -0.052
active: volasertib -0.224

TAOK3 (UniProt Q9H2K8)
inactive: [1] -0.005 | volasertib -0.083 | [2] 0.058 | epoxomicin 0.007 | [3] 0.007 | [4] -0.019 | [5] 0.059 | rosiglitazone 0.001 | [6] -0.067 | [7] -0.059

SLC27A2 (UniProt O14975)
active: volasertib -0.408 | [3] 0.277 | [7] 0.313
inactive: [1] -0.094 | [2] 0 | epoxomicin -0.05 | [4] -0.064 | [5] 0.016 | rosiglitazone -0.032 | [6] -0.092

SLC7A6OS (UniProt Q96CW6)
inactive: [1] -0.027 | volasertib -0.084 | [2] -0.042 | epoxomicin 0.01 | [3] -0.07 | [4] -0.038 | [5] 0.004 | rosiglitazone -0.06 | [6] -0.05 | [7] 0.055

TIMM13 (UniProt Q9Y5L4)
inactive: [1] 0.019 | volasertib -0.048 | [2] 0.027 | epoxomicin 0.213 | [3] 0.024 | [4] 0 | [5] -0.032 | rosiglitazone 0.029 | [6] -0.094 | [7] 0.237

SLC9A6 isoform 2 (UniProt Q92581)
inactive: [1] 0.047 | volasertib -0.081 | [2] 0.009 | epoxomicin -0.013 | [3] -0.003 | [4] -0.003 | [5] -0.026 | rosiglitazone -0.013 | [6] -0.039 | [7] -0.071

STK38 (UniProt Q15208)
active: volasertib -0.363
inactive: [1] -0.107 | [2] 0.106 | epoxomicin 0.035 | [3] 0 | [4] 0.003 | [5] 0.059 | rosiglitazone 0.05 | [6] -0.005 | [7] -0.068

TIAL1 isoform 2 (UniProt Q01085)
UniProt Q01085, sequence (Q01085 whole entry, looked up): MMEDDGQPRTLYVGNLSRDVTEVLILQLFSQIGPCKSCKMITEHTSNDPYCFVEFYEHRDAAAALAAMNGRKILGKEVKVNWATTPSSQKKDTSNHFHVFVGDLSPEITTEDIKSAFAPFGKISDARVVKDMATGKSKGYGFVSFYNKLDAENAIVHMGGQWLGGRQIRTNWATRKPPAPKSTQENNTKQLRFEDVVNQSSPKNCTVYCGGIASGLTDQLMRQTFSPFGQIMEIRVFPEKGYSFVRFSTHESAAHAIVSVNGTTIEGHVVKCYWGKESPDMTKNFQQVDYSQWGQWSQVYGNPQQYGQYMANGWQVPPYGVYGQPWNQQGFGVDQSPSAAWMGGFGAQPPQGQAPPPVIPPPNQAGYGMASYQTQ
inactive: [1] 0.042 | volasertib -0.042 | [2] 0.006 | epoxomicin 0.001 | [3] 0.01 | [4] 0.026 | [5] -0.056 | rosiglitazone -0.019 | [6] -0.063 | [7] -0.03
